# Compound activity deposited in PubChem by National Center for Advancing Translational Sciences (NCATS).
# mIDH1 inhibitor: human IDH1 R132H inhibition | O75874 | IDH1-R132H enzyme, NADPH consumption, diaphorase/resazurin fluorescence | Potency, µM (top dose mostly 76.6 µM), inactives show top-dose activity change, negative = inhibition, actives largely listed as inhibitors | actives 0.093% (n = 390,000); note: potency is the fitted concentration of half-maximal effect; % is set by controls: 0 for no effect and ±100 for the full control effect; nearly all actives have a fitted effect of over 65% in size
#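 IDH1-R132H (0.5 ug/mL dispensed) in pH 7.5 Tris buffer was preincubated 30 min with compound, then given a substrate mix of 0.016 mM NADPH and 2 mM alpha-KG for 80 min at room temperature; remaining NADPH was read by diaphorase/resazurin fluorescence.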
# KCNH2 3.1 inh: blocks the human KCNH2 3.1 channel isoform. U2OS KCNH2 3.1, thallium flux FluxOr; stronger effect = lower value. activity change, % (tested at about 1.8 µM). actives 0.95% (n = 340,000);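 active = maximum activity change below -70%; inconclusive = maximum activity change from -70% to -50%; inactive = maximum activity change above -50%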;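 note: thallium influx rate constant from kinetic fluorescence after stimulation buffer; % is set by controls: 0 for no effect and ±100 for the full control effect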
#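 Channel expression came from 3.1 mutant virus (1.77 x 10^8 /mL) applied to suspended U2OS cells for 4 h. Flux was tracked with FluxOr dye plus Red40 quencher, and kinetic rate constants normalized to controls.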
# S-ASM inh: human S-ASM enzyme inhibition; P17405; placental ASM, HMU-PC fluorogenic substrate, 60 min; Potency, µM (highest dose often 57.5 µM), without a hit: at the top dose activity change, negative = inhibition, actives largely listed as inhibitors; actives 0.006% (n = 340,000); AID 504937; note: potency is the fitted concentration of half-maximal effect
#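 Fluorogenic HMU-PC substrate (9 uM final) is turned over by placental ASM in 60 min at 37 C after a 10 min compound preincubation. Reaction ended by alkaline stop (pH 10), with fluorescence read at 386/447 nm.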
# KCNH2 WT inh: inhibitors of human wildtype KCNH2 potassium channel; actives 0.37% (n = 340,000); U2OS, BacMam KCNH2, thallium flux FluxOr; stronger effect = lower value; activity change, % at 1.84 µM; Q12809;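 active = maximum activity change below -70%; inconclusive = maximum activity change between -70% and -50%; inactive = maximum activity change above -50%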; note: % is set by controls: 0 for no effect and ±100 for the full control effect
#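 U2OS cells were transduced with wild-type KCNH2 virus (2.03 x 10^8 / mL) for 4 h at room temperature, then cultured overnight at 37 C. Thallium flux was read with FluxOr dye. Rate constants were normalized to DMSO controls.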
# Apoferritin bind: candidate novel general anesthetic via apoferritin binding | apoferritin/1-aminoanthracene competitive binding, fluorescence | Potency, µM (top dose mostly 77.5 µM), for inactives: at the highest dose activity change, negative = displacement, most hits filed as inhibitors | actives 0.074% (n = 350,000) | AID 485281; note: potency is the fitted concentration of half-maximal effect; % is set by controls: 0 for no effect and ±100 for the full control effect; nearly all actives have a fitted effect of over 20% in size
# Target sequence (P02791 2-175 limits assumed): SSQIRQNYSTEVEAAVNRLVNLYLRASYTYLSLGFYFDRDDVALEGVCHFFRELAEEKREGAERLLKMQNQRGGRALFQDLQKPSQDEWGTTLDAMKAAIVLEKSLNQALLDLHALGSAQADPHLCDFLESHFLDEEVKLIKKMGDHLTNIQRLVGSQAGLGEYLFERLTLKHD
#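 Concentration-response curves derived by four-parameter Hill fitting of normalized fluorescence, where compounds displaced 1-AMA from 10 uM horse apoferritin following a brief 10 min room-temperature incubation; propofol titration acted as positive control.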
# An asterisk follows results filed as active; ? = inconclusive; nt = no result given; [ ] = remark or other dose. The list is not random: actives were taken first. Their share in the collection is about 1.2%. Unless noted, calls come from the whole dose curve; as a rule, active = well fitted inhibition curve with a large enough effect; inconclusive = small, poorly fitted or top-dose-only effect; inactive = no such curve, though single readings can be large or run the other way.
SMILES,mIDH1 inhibitor,KCNH2 3.1 inh,S-ASM inh,KCNH2 WT inh,Apoferritin bind
Cc1cccn2c(=O)c3cc(C(=O)NCc4ccccc4)c(=N)n(CCOCCO)c3nc12,-6.5%,nt,nt,nt,293.1%
COc1ccccc1C(=O)Nc1ccnn1C1CCN(CCCc2ccccc2)CC1,15.8%,-102.5*,3.0%,-104.8*,-11.7%
O=C1c2[nH]nc(-c3ccccc3O)c2C(c2ccc(Cl)cc2)N1CCc1ccccc1 (centres undefined),-17.3%,nt,nt,nt,-17.1%
COc1cc(C(=O)NNC(=O)c2ccccc2OCc2c(C)noc2C)cc(OC)c1OC,-9.5%,-86.9*,-10.9%,12.4,nt
Cc1ccc(Cn2c(SCCN3CCCCC3)nc3c2c(=O)[nH]c(=O)n3C)cc1,0.0%,-94.8*,1.9%,-42.4,-9.5%
CCOC(=O)c1c(C)[nH]c(C)c1S(=O)(=O)N1CCN(c2ccc(Cl)cc2)CC1,18.8%,nt,nt,nt,-21.3%
CCCCN(CCCC)CCNC(=O)c1cn(CC)c2ccc(S(=O)(=O)N(C)C3CCCCC3)cc2c1=O,-6.6%,-82.6*,-0.8%,-70.2*,?
CC(=O)N(O)C/C=C/c1cccc(Oc2ccccc2)c1,nt,nt,nt,nt,-14.0%
CCN(CC)c1cc(C)c2cc(NC(=O)/C=C/c3ccccc3OC(C)C)ccc2n1,12.5%,nt,nt,nt,31.9%
Nc1nc2c(ncn2C2OC(CO)CC2O)c(=O)[nH]1 (centres undefined),nt,nt,nt,nt,-14.5%
O=C(NCCSCc1ccccc1)C1CCN(S(=O)(=O)Cc2ccccc2)CC1,15.4%,nt,nt,nt,51.5%
O=C(C1=C[C@H](c2ccc(C(F)(F)F)cc2)C[C@H](OCCCCO)O1)N1CCN(Cc2ccccc2)CC1,2.0%,-30.3,-0.2%,1.0,-21.2%
COc1ccc(-n2c3c(c(=O)[nH]c2=O)C(NS(=O)(=O)c2ccc(Cl)cc2)(C(F)(F)F)C(=O)N3)cc1 (centres undefined),2.3%,12.1,-0.6%,-98.3*,-3.4%
Cc1cc(-c2ccc(C)c(S(=O)(=O)N3CCN(c4ccc([N+](=O)[O-])cc4)CC3)c2)on1,-10.0%,-95.6*,-9.8%,-29.0,-9.7%
COc1ccc(NC(=O)CN2CCN(CC(=O)Nc3ccc(F)cc3F)CC2)cc1,-10.3%,-117.0*,-1.8%,-120.4*,1.3%
N=c1sccn1CC(=O)N1N=C(c2ccc(Cl)cc2)CC1c1ccco1 (centres undefined),5.8%,-86.4*,-1.0%,14.3,-8.1%
O=S(=O)(NCCc1csc2nc(-c3ccc(F)cc3)nn12)c1ccc(Oc2ccccc2)cc1,2.5%,nt,nt,nt,-3.7%
CCCCOP(=O)(c1ccc(N(C)C)cc1)C(Nc1ccccc1)c1ccccc1 (centres undefined),4.9%,-95.3*,-15.6%,-4.4,-11.2%
CCc1cc2c(nc1CC)CCN(CC/C(C)=N/O[C@@H]1O[C@H](COC(C)=O)[C@H](OC(C)=O)[C@H](OC(C)=O)[C@H]1OC(C)=O)C2,nt,nt,nt,nt,-12.7%[15.3 µM]
Nc1ccccc1Nc1cc(-c2cccc(Cl)c2)nn1-c1ccccc1,1.2%,-8.4,-18.5%,-4.9,-17.7%
CC(C)c1ccc(/C=C2\SC(=S)N(CCC(=O)NCCCn3ccnc3)C2=O)cc1,8.6%,-77.4*,-20.1%,-1.1,?
COc1ccc(C)c(-n2c(N)cc(=O)n(Cc3ccccc3)c2=O)c1,3.0%,-81.6*,5.0%,-10.3,1.9%
CCCN1C2CCCC1CC(NC(=O)Nc1cccc(C(C)=O)c1)C2 (centres undefined),13.5%,4.9,0.3%,4.4,1.9%
COc1ccccc1N(C)S(=O)(=O)c1ccc(Cl)c(C(=O)NC2=NCCS2)c1,1.2%,-76.1*,-0.7%,1.3,-16.9%
CC1CN(C)C(C)C/C1=N\Oc1ccc([N+](=O)[O-])cc1 (centres undefined),0.6%,-88.0*,-1.7%,-14.5,-16.2%
COC(=O)c1cccc2c1-c1ccccc1/C2=N\NC(N)=O,-9.8%,-189.6*,-5.4%,-147.4*,-11.9%
